Screening results from PubChem.
Only some compounds are listed: those with a hit (about 4% of all), similar ones and a draw of the others.
GRIN3A LBD mod – modulators (binders) of human NR3A ligand-binding domain; AID 1259313; 340,000 compounds, 2.5% hits; NR3A LBD differential scanning fluorimetry, Tm shift; 0% = protein alone, 100% = glycine-bound protein; Tm shift relative to glycine control, % at 25 µM;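 active means melting temperature shift of at least 10% of the positive control shift, at one fixed dose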
ADAM10 inh – inhibitors of human ADAM10 | O14672 | recombinant ADAM10, EDANS/DABCYL FRET peptide cleavage, 3 h | 370,000 compounds, 0.62% hits | inhibition, % at 7 µM;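 active means inhibition above a per-campaign cutoff equal to the mean of compounds falling between control-based bounds plus 3 SD, cut at about 20% in these data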;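 further: 0% = DMSO wells while the 100% control is not disclosed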
Target sequence (O14672 214-748 limits assumed): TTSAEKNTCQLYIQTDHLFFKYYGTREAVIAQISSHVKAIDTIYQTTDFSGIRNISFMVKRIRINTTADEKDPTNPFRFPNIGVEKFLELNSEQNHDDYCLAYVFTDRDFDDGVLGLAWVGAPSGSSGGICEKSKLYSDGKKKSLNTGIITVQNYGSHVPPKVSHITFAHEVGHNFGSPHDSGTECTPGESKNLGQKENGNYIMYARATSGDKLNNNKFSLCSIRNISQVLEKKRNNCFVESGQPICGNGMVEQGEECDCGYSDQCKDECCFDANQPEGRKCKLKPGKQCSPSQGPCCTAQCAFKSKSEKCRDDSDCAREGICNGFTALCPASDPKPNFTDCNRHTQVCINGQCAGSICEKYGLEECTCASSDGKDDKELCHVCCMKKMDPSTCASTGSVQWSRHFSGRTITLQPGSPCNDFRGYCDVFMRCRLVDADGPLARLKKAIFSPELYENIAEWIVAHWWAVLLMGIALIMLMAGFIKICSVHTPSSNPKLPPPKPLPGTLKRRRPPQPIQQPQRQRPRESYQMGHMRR
aDG glyco act – alpha-DG glycosylation activation | Pro5-aDG cells, alpha-DG glycosylation AlphaScreen (IIH6); 0% Pro5, 100% B10-LARGE cell signal | activation, % at 10 µM | 360,000 compounds, 0.22% hits | AID 624168;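 active means activation of at least 8% versus controls, or a plate z-score of at least 8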;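 further: Pro5 are CHO cells carrying HIG-tagged alpha-DG that lacks glycosylation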
ADAM17 inh – inhibits human ADAM17; 370,000 compounds, 0.83% hits; P78536; AID 720648; recombinant ADAM17, EDANS/DABCYL FRET peptide cleavage; inhibition, % at 6.95 µM;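 active means inhibition above the mean of compounds lying between control limits plus 3 SD, set per campaign, cut at about 8.5% in these data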;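 further: 0% = DMSO-only wells as the low control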
FAS TE block – FAS thioesterase (human) inhibition. recombinant FAS-TE, OMFH fluorogenic substrate, fluorescence endpoint. 360,000 compounds, 0.67% hits. P49327. inhibition, % at 15 µM;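 active means compounds whose normalised, plate-corrected inhibition of enzyme fluorescence in the single-dose primary screen is 50% or more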;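 further: 0% = DMSO with enzyme and 100% = substrate without enzyme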
FAS-TE inh conf – FAS thioesterase (human) inhibition, confirmation; shares compounds with FAS TE block; recombinant FAS-TE, OMFH fluorogenic substrate, fluorescence; inhibition, % at 15 µM; 2,300 compounds, 45% hits;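 active means compounds inhibiting the enzyme by at least 50% at 15 µM in any one of the replicates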;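 further: 0% = enzyme with DMSO only and 100% = wells lacking enzyme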
ADAM10 confirm – confirmation of inhibitors of human ADAM10. ADAM10 QFRET peptide cleavage, EDANS fluorescence. 2,100 compounds, 1% hits. inhibition, % at 6.95 µM. AID 743208. shares compounds with ADAM10 inh;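 active means inhibition above about 20% chosen separately for each screening run, limit read from the data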;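 further: 0% = DMSO wells and 100% = marimastat wells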
ADAM17 ctr – inhibits human ADAM17 in ADAM10 exosite counter-screen; inhibition, % at 6.95 µM; shares compounds with ADAM10 inh; ADAM17 QFRET peptide cleavage, EDANS fluorescence; 2,100 compounds, 0.5% hits; AID 743214;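 active means mean triplicate inhibition above the solvent-only control wells' mean plus 3 SD, cut at about 12% in these data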;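 further: 0% = DMSO wells and 100% = marimastat wells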
ADAM10 ctr – inhibits human ADAM10 in ADAM17 exosite counter-screen; inhibition, % at 6.95 µM; shares compounds with ADAM17 inh; AID 743256; recombinant ADAM10, EDANS/DABCYL FRET peptide cleavage, 3 h; 2,900 compounds, 47% hits;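 active means mean inhibition over the triplicate runs exceeds the activity threshold set in the earlier primary screen, cut at about 20% in these data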;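 further: 0% = DMSO wells and 100% = marimastat wells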
ADAM17 confirm – human ADAM17 inhibition, confirmation; shares compounds with ADAM17 inh; inhibition, % at 6.95 µM; 2,900 compounds, 65% hits; recombinant ADAM17, EDANS/DABCYL QFRET peptide cleavage;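 active means mean inhibition across replicates above the hit cutoff set in the primary screen, cut at about 8.5% in these data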;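 further: 0% = DMSO wells and 100% = marimastat wells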
Starred values were filed as active, the others as inactive; · = no result shown.

SMILES	GRIN3A LBD mod	ADAM10 inh	aDG glyco act	ADAM17 inh	FAS TE block	FAS-TE inh conf	ADAM10 confirm	ADAM17 ctr	ADAM10 ctr	ADAM17 confirm
O=C(CCN1C(=O)c2ccncc2C1=O)NCc1ccc(Cl)cc1	-1	1	0	-2	-6	·	·	·	·	·
COc1ccc(CCN2C(=O)CCC2(C)C(=O)NC2CCCC2)cc1OC (stereo not given)	-2	-2	0	-2	-5	·	·	·	·	·
O=C(CSc1nc2ccccc2c(=O)n1-c1ccccc1Cl)Nc1cccc(S(=O)(=O)N2CCOCC2)c1	-13	17	0	9.5*	95*	26	·	·	18	13*
CC(C)NC(=O)N(C)C[C@@H]1OCCCC[C@@H](C)Oc2ccc(NC(=O)Nc3ccc(F)cc3)cc2C(=O)N([C@H](C)CO)C[C@@H]1C	·	1	-1	1	-3	·	·	·	·	·
O=C(CC1SC(N2CCCC2)=NC1=O)Nc1ccc(C(=O)N2CCCC(C(F)(F)F)C2)cc1 (stereo not given)	-2	-9	0	-5	-6	·	·	·	·	·
C[C@H](CO)N1C[C@H](C)[C@@H](CN(C)C(=O)Nc2ccccc2)Oc2c(NC(=O)Nc3ccc(C(F)(F)F)cc3)cccc2C1=O	28*	26*	0	12*	83*	92*	2	0	37*	19*
O=S(=O)(Nc1ccc2c(c1)OCCO2)c1ccc2oc3ccccc3c2c1	-2	24*	0	11*	62*	47*	8	2	26*	14*
CCCCCCCOC(=O)C1=C(C)Nc2ncnn2C1c1cccs1 (stereo not given)	0	1	2	0	1	·	·	·	·	·
CCN(CC(=O)Nc1ccccc1OC)C(=O)c1ccccc1Sc1ccccc1C#N	2	-18	1	-1	5	·	·	·	·	·
COc1ccc2c(c1)[C@H]1[C@H](CO2)[C@H](c2ccccc2)[C@]2(C)C(=O)Nc3cc(F)ccc3C(=O)N12	-14	13	0	10.0*	54*	30	·	·	-10	0
Cc1ccc(CN2CC(=O)N3[C@H]4c5cc(Cl)ccc5OC[C@@H]4[C@H](c4ccccc4)[C@]3(C)C2=O)cc1	-2	15	0	9.4*	84*	17	·	·	8	7
CC(NC(=O)COC(=O)c1cc(NS(=O)(=O)c2ccc(Cl)c([N+](=O)[O-])c2)ccc1O)C1CC2CCC1C2 (stereo not given)	13*	22*	0	8.8*	53*	51*	9	2	38*	17*
COc1ccc2c(c1)OC[C@H]1[C@H]2N2C(=O)CN(Cc3ccc(Cl)cc3)C(=O)[C@@]2(C)[C@H]1c1ccccc1	-14	16	0	9.9*	75*	29	·	·	29*	13*
COc1ccc(NC(=O)C(Sc2nnc(-c3ccncc3)n2-c2ccccc2C)c2ccccc2)cc1Cl (stereo not given)	-17	28*	0	15*	56*	15	7	2	30*	15*
Fc1c(F)c(C(F)(F)F)c(F)c(F)c1N/N=C\c1cccs1	22*	24*	0	9.8*	63*	51*	14	4	32*	19*
Cc1ccc(Nc2ncccc2C(=O)NCc2cccs2)c(C)c1	7	10	0	3	24	·	·	·	·	·
CCOC1=C2[C@@H](CN(S(=O)(=O)c3ccc(C)cc3)[C@H]2c2cccc3ccccc23)[C@H]2C(=O)N(CC)C(=O)[C@H]2C1	·	-3	0	0	24	·	·	·	·	·
CCN1CCN(c2oc(COc3ccc(Cl)cc3)nc2C#N)CC1	2	1	0	-1	4	·	·	·	·	·
NNC(=O)C(=O)/C=C1\NC2(CCCC2)Cc2ccccc21	-1	6	0	2	-4	·	·	·	·	·
O=C(c1ccncc1)N(c1ccc2oc3c(c2c1)CCCC3)S(=O)(=O)c1ccc(F)cc1	-4	17	0	8.8*	65*	43	·	·	9	7
COc1ccc([C@@H]2[C@@H]3C(=O)N(C(C)(C)C)C(=O)[C@@H]3[C@]3(CC(C)C)C(=O)N(c4ccccc4)C(=O)N23)cc1	-2	0	0	-2	12	·	·	·	·	·
COc1ccccc1NC(=O)Cc1ccc(-c2ccccc2)cc1	-9	9	0	5	26	·	·	·	·	·
Cc1nc(-c2cccc(NS(=O)(=O)c3ccccc3)c2)cs1	-13	1	0	-1	8	·	·	·	·	·
NC(=O)[C@H]1CC2(CC(c3cccc(NC(=O)COc4ccc(Cl)cc4)c3)=NO2)CN1C(=O)C(c1ccccc1)c1ccccc1 (stereo not given in full)	11*	31*	2	12*	73*	21	12	4	30*	15*
CCN1C(=O)[C@@H]2[C@@H](c3ccc(-c4ccc(OC)cc4)c(OC)c3)N3CCCC[C@@]3(C(=O)OC)[C@@H]2C1=O	0	2	0	9.3*	51*	-4	·	·	-7	-1
SMILES	GRIN3A LBD mod	ADAM10 inh	aDG glyco act	ADAM17 inh	FAS TE block	FAS-TE inh conf	ADAM10 confirm	ADAM17 ctr	ADAM10 ctr	ADAM17 confirm
O=C(COC(=O)c1ccc(Sc2ncn[nH]2)c([N+](=O)[O-])c1)Nc1ccc(Cl)cc1	·	9	·	6	·	·	·	·	·	·
CCCCOCCCNC(=O)C[C@@H]1C[C@@]2(C(=O)OCC)CCCC=C2N(Cc2cccc3ccccc23)C1=O	·	19	0	7	14	·	·	·	·	·
O=C1CC(N(CCc2ccccc2)C(=S)Nc2cc(Cl)ccc2Cl)C(=O)N1c1c(Cl)cccc1Cl (stereo not given)	16*	21*	2	12*	56*	9	15	4	24*	13*
CCOc1cc(/C=C2\SC(=S)N(NS(=O)(=O)c3ccccc3)C2=O)ccc1O	-6	4	0	-1	-3	·	·	·	·	·
CCOc1ccc(Cl)cc1CNCCNCC(C)O (stereo not given)	3	15	0	-3	-9	·	·	·	·	·
COc1ccc([C@@H]2[C@@H]3C(=O)N(C(C)(C)C)C(=O)[C@@H]3[C@]3(CC(C)C)C(=O)N(c4cccc(Br)c4)C(=O)N23)cc1	-3	27*	1	10*	58*	40	7	1	23*	16*
